Bioassay records deposited in PubChem BioAssay by Buhrlage Lab, Dana-Farber Cancer Institute and Novartis Institutes for BioMedical Research (Cambridge, Mass).
The list is not random: actives were taken first. Their share in the collection is about 11%.
USP28 inh – blocks human USP28 ubiquitin-rhodamine cleavage | Q96RU2 | purified USP28, Ub-rhodamine cleavage fluorescence, 30 min | inhibition, % at 25 µM | 3% of 47,000 active | AID 1645857
USP30 inh – inhibitors of human USP30 deubiquitinase; purified USP30, Ub-rhodamine cleavage fluorescence; inhibition, % at 25 µM; 5.3% of 47,000 active
Target sequence (Q70CQ3 whole entry, looked up): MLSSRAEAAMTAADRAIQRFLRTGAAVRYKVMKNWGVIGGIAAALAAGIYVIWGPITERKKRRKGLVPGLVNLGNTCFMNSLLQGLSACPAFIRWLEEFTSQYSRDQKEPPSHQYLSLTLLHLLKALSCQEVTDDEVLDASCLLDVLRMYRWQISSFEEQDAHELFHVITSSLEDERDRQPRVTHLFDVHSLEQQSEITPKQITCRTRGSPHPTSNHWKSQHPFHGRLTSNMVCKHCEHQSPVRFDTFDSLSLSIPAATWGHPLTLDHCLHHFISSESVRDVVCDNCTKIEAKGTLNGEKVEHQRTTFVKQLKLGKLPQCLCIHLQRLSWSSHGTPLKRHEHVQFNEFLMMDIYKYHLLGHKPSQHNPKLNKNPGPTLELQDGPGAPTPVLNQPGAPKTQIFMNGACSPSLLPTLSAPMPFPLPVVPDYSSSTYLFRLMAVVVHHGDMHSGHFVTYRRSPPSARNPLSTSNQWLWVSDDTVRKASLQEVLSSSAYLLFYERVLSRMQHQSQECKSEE
USP17 block – human USP17-like deubiquitinase inhibition; 6.5% of 47,000 active; purified USP17, Ub-rhodamine cleavage fluorescence, 3 h; inhibition, % at 50 µM; A8MUK1
Hits are given with their value; i = inactive; nt = no result given. No stated cut-off is given here; in the data, active means inhibition above about 30%; inactive means the rest.

SMILES | USP28 inh | USP30 inh | USP17 block
O=C(Nc1ccncc1)c1ccc[nH]c1=O | i | i | i
COc1cc(O)cc2c1C(=O)OC(C)CCCC(O)CCC2 (configuration not stated) | i | i | i
CC(C)c1ccc(NC(=O)Cn2c(CNC(=O)c3ccccc3)nc3ccccc32)cc1 | i | i | i
Nc1nonc1C(=O)N1CCC(c2c(C(=O)N3CCOCC3)sc3ccccc23)C1 (configuration not stated) | i | i | i
CS(=O)(=O)N(CC(=O)Nc1ccc(S(=O)(=O)N2CCCC2)cc1)c1ccc(Cl)cc1 | i | i | i
COCCn1c(=O)[nH]c2cc(C(=O)Nc3cc(OC)c(OC)c(OC)c3)ccc2c1=O | i | i | i
COc1ccc(NC(=O)c2nnn(-c3ccccc3)c2C)cc1Cl | i | i | i
COc1cccc(CC2(Cc3cccc(OC)c3)C(=O)N(Cc3ccccn3)C(=O)c3ccccc32)c1 | i | 36 | i
C=C1NC(=O)[C@@H](CC)NC(=O)CNC(=O)[C@H](Cc2c[nH]c3cccc(OC)c23)NC(=O)[C@H](Cc2c[nH]c3ccccc23)NC(=O)c2csc(n2)[C@@H](C)NC(=O)CN(C)C1=O | i | i | 31.7
O=C(c1ccc(OCC2CCN(C(=O)C3CCCO3)CC2)cc1)N1CCOCC1 (configuration not stated) | i | i | i
CCc1nc(N)n(CC(=O)N2CCCc3ccccc32)c(=O)c1C | i | 53.7 | 75.6
O=C(Nc1ccc(Oc2cccc3cccnc23)cc1)c1cccs1 | 86 | i | i
Cc1cc(C)n2ncc(-c3nn4c(C(C)C)nnc4s3)c2n1 | i | i | i
CCc1ccc(NC(=O)CSc2ncc(S(=O)(=O)c3ccccc3)c(=O)[nH]2)cc1 | i | 38.4 | i
O=C(CCC(=O)N1CCOc2ccccc21)Nc1cc(F)ccc1F | i | i | i
O=S(=O)(c1cccc2nsnc12)N1CCCC1c1ccco1 (configuration not stated) | i | i | i
NS(=O)(=O)c1ccc(NC(=O)CNCCc2ccc(F)cc2)cc1 | i | i | i
COc1ccc(S(=O)(=O)NCC(C)(C)SCc2ccc(F)cc2)cc1 | i | 31 | i
COc1cccc(OCC(=O)NCc2cc(-c3ccc4c(c3)OCO4)on2)c1 | i | i | i
O=c1cc(-c2ccc(O)c(O)c2)oc2cc(O[C@@H]3O[C@H](CO)[C@@H](O)[C@H](O)[C@H]3O)cc(O)c12 | 89.6 | 91.5 | 83.6
CC(=O)NC(Cc1cccc(F)c1)C(=O)NC1CCN(c2nc(C)cc(C)c2C#N)CC1 (configuration not stated) | i | i | i
Cc1ccc(CNC(=O)c2cccc(-c3nc(-c4ccccc4)no3)c2)o1 | i | i | i
CCn1cc2c(n1)c(=O)n(Cc1ccccc1)c(=O)n2CC(=O)Nc1ccc(C(C)C)cc1 | i | i | 40.2
CCn1c(=O)c(C(=O)Nc2ccccc2Cl)nc2ccccc21 | i | i | i
COc1cccc(-n2nnc(C(=O)Nc3ccc(Oc4ccccc4)cc3)c2C)c1 | i | i | i
SMILES | USP28 inh | USP30 inh | USP17 block
CCN(CC)C(=O)Cn1c2ccccc2c2nc3n(c(=O)c21)CCCS3 | i | i | i
CCc1ccc(C2NC(=O)NC(C)=C2C(=O)c2ccc(Cl)cc2)cc1 (configuration not stated) | i | i | i
O=S(=O)(c1cccc2cccnc12)N1CCN(c2ccc(F)cc2)CC1 | i | 30.4 | i
CC(C)Cn1c(C2CCCCC2)nc2c(c(=O)c3ccccc3n2C)c1=O | i | i | i
COc1ccc(C)cc1NC(=O)N1CCC2(CC1)Nc1ccccc1-n1cccc12 | i | i | i
CN(C)C(=O)CO[C@@H]1CO[C@H]2[C@@H]1OC[C@@H]2Nc1nccc(-c2cccc(F)c2)n1 | i | i | i
Cc1ccc(C2=NC3(CCN(C(=O)c4ccc5cc[nH]c5c4)CC3)ON2)cc1 | i | i | i
COc1ccc(OC)c(NC(=O)CN2CCCN(Cc3ccc(F)cc3)S2(=O)=O)c1 | i | i | nt
COc1ccc(NC(=O)Cn2cc(C(=O)c3ccc(F)cc3)c(=O)c3cc(C)ccc32)cc1OC | i | i | i
O=C1[C@H]2Cc3c([nH]c4ccccc34)C(c3ccc(Cl)cc3)N2C(=O)CN1C1CCCC1 (some centres not stated) | i | i | i
COCCN(C1CCN(c2nc(C)cc(C)n2)CC1)S(=O)(=O)c1cccs1 | i | i | i
Cc1nc2ccccn2c1C1(O)C(=O)Nc2c(Cl)cc(Cl)cc21 (configuration not stated) | i | i | 52
COc1ccc(-n2c(=O)c(CCC(=O)O)nc3ccccc32)cc1 | i | i | 50.1
Nc1ccc(F)c(NS(=O)(=O)c2ccccc2)c1 | 41 | i | 58
O=C1C[C@@H]2O[C@H](CNC(=O)[C@@H]3CN(CCN3C(=O)C3CCOCC3)C(=O)[C@@H]3C[C@@H](CN3Cc3ccc(F)c(F)c3)N1)[C@@H](O)[C@H]2O | i | i | i
Cc1ccc(NC(=O)NCc2nnnn2-c2ccccc2)cc1 | i | i | i
O=C(NC1CCS(=O)(=O)C1)c1ccc(N2CCOc3ccc(Cl)cc32)s1 (configuration not stated) | i | i | 40
CN(C(=O)CSc1nnc(-c2cc3ccccc3n2C)o1)c1ccccc1 | i | 52.1 | i
Cc1ccc(CSc2nc3c(c(N4CC(C)OC(C)C4)n2)CCCC3)cc1 (configuration not stated) | i | i | i
Cc1ccc(C)c(S(=O)(=O)N(CC(=O)N2CCCc3ccccc32)C2CCCCCC2)c1 | i | i | i
O=C(c1ccoc1)N1CCCC(c2cc(-c3ccccc3)n[nH]2)C1 (configuration not stated) | i | i | i
Cc1ccc(S(=O)(=O)N2CCC(c3nc(C(=O)N4CCOCC4)c(C)o3)CC2)cc1 | i | i | i
CCc1ccc(NC(=O)Cc2nnc(-c3ccc4ncccc4c3)o2)cc1 | i | 43.2 | 62.6
Cc1ccc(S(=O)(=O)Nc2ccccc2C(C)(C)C)cc1C(=O)O | i | i | i
COc1cc(C2CCN(S(=O)(=O)c3ccccn3)CC2)on1 | i | i | i
SMILES | USP28 inh | USP30 inh | USP17 block
N#Cc1c(-c2ccc3c(c2)OCO3)ccn2nc(-c3ccco3)nc12 | i | i | i
CCC1Oc2ccccc2C(=O)N(Cc2ccccc2Cl)C1=O (configuration not stated) | i | i | i
COc1cc(NC(=O)Cc2ccc3c(c2)OCCO3)c(OC)cc1Cl | i | 45 | i
CCS(=O)(=O)c1ccccc1C(=O)N1CCN(c2nc3ccc(F)cc3s2)CC1 | i | i | i
O=C1NCCN(C(=O)CCn2ccccc2=O)CC1Cc1ccc(-c2ccccc2)cc1 (configuration not stated) | i | i | i
CC(Oc1ccc(F)cc1)C(=O)Nc1cccc2cccnc12 (configuration not stated) | i | i | i
CC(=O)Nc1ccc(S(=O)(=O)N(Cc2cc3ccc(C)cc3[nH]c2=O)CC2CCCO2)cc1 (configuration not stated) | i | i | i
CCn1ncc(CN(C)C(=O)c2cnn3c(C(F)F)cc(-c4ccc(OC)cc4)nc23)c1C | i | i | i
O=C(NCc1ccc(Br)cc1)c1ccc(-c2cccnc2)nc1 | i | 55 | i
COC(=O)C1=C(C)N(Cc2ccccc2)C(=O)NC1c1cccc(OCc2ccccc2)c1 (configuration not stated) | i | i | i
O=S(=O)(c1ccc2c(c1)OCCO2)N1CCCCC1c1cccnc1 (configuration not stated) | i | i | i
COc1cccc(/C=C/c2nc(C#N)c(N3CCN(C(=O)c4cccs4)CC3)o2)c1 | i | 52 | i
O=C(CSc1nnc(CNC(=O)c2ccccc2F)o1)Nc1ccc(Br)cc1 | i | i | 32.6
CCOC(=O)C1(Cc2cc(-c3ccc(F)cc3)no2)CCCN(Cc2cnc(C)n2C)C1 (configuration not stated) | i | 36 | i
